Screening data (PubChem BioAssay)
IL1B secr inh: blocks inflammasome-driven IL-1 beta release | hit rate 4.7% among 360,000 | activity change, % at 57.5 µM | THP-1 LPS/ATP IL-1B secretion, AlphaLISA, 16 h; stronger effect = lower value; in the data active = activity change below about -50%; inconclusive = mostly about -30% to -49%
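Secreted IL-1B measured by AlphaLISA bead assay after 16 h compound exposure of THP-1 cells; compounds (final up to 57.5 uM) added 1 h before LPS (250 ng/mL) and ATP (1.25 mM) stimulation; lower signal means less secretion.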
TDP1 cell CPT: growth inhibition of DT40 Tdp1-/-;hTDP1 cells with camptothecin (screen for TDP1 inhibitors). hit rate 12% among 420,000. Potency, µM (highest dose often 46.2 µM), inactives show top-dose activity change, negative = growth inhibition, usual class: inhibitors. chicken DT40 Tdp1-/-;hTDP1 cells + 20 nM CPT, ATP luminescence, 48 h. AID 686979; also: potency is read from the fitted curve at half-maximal effect; nearly all actives have a fitted effect of over 55% in size
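Chicken DT40 Tdp1-/- cells stably complemented with human TDP1 were seeded at 400 cells/well in medium containing 20 nM camptothecin, exposed to pin-transferred compounds, and grown at 37 °C for at least 48 hr. Viability was read as ATP luminescence.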
HT1080NT lethal: kills 2HG-producing HT-1080-NT fibrosarcoma cells; HT-1080-NT fibrosarcoma viability, CellTiter-Glo ATP luminescence, 48 h; Potency, µM (top dose mostly 46.1 µM), without a hit: top-dose activity, negative = less viability, usual class: cytotoxic; hit rate 1.6% among 360,000; AID 686970;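 also: NT is the 2HG producing partner of a matched IDH1 knockdown line; potency is read from the fitted curve at half-maximal effect; 0% = DMSO-treated cells and -100% = media-only wells without cells; nearly all actives have a fitted effect of over 55% in size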
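HT-1080-NT fibrosarcoma cells (2HG-overproducing), 750 cells/well in RPMI with 5% FBS, dosed after 2 h and incubated 48 h at 37C. CellTiter-Glo luminescence normalized to DMSO and no-cell wells; concentration-response curves fitted and classed.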
HT1080 IDH1KD tx: kills HT-1080 cells with IDH1 knockdown; HT-1080 IDH1 knockdown viability, ATP luminescence, 48 h; Potency, µM (highest dose often 46.1 µM), for inactives: at the highest dose activity, negative = toxicity, hits mostly cytotoxic; hit rate 2% among 360,000; AID 686971;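 also: potency is read from the fitted curve at half-maximal effect; 0% = DMSO wells and -100% = cell-free medium wells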
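Assay cells: HT-1080 with IDH1 knockdown, 750 per well, RPMI/5% FBS. Exposure: 48 h at 37 °C following 2 h pre-incubation. Read: CellTiter-Glo luminescence; fitted concentration-response, curve class assigned.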
TDP1 cell noCPT: qHTS for Inhibitors of human tyrosyl-DNA phosphodiesterase 1 (TDP1): qHTS in cells in absence of CPT; Potency, µM (top dose mostly 46.2 µM), for inactives: top-dose activity change, negative = growth inhibition, hits mostly inhibitors; hit rate 15% among 420,000; AID 686978, 2013; DT40 Tdp1-/- hTDP1 cells, no CPT, ATP luminescence, 48 h; also: potency is read from the fitted curve at half-maximal effect; nearly all actives have a fitted effect of over 55% in size
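Growth of hTDP1-complemented DT40 Tdp1-knockout cells is measured by ATP luminescence after at least 48 hr compound exposure at 37 °C, with DMSO substituting for the 20 nM CPT used in the parallel screen.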
An asterisk follows results filed as active; u = inconclusive; x = not tested or not shown; ! = not active in a repeat; [ ] = remark or other dose. Sampled rows, rich in hits. Any-hit rate of the full collection: about 19%. Unless noted, calls follow the shape of the dose curve; as a rule, active = well fitted curve in the direction sought with a large enough effect; inconclusive = small, poorly fitted or top-dose-only effect, or another doubt; inactive = no such curve, though single readings can be large; an effect the other way counts as inactive or inconclusive. Unless noted, % is scaled to controls: 0 for no effect and ±100 for the full control effect.

SMILES | IL1B secr inh | TDP1 cell CPT | HT1080NT lethal | HT1080 IDH1KD tx | TDP1 cell noCPT
O=C(Cc1ccc(Cl)cc1)Nc1cccc(S(=O)(=O)Nc2ccccc2F)c1 | -12 | -7% | 0% | 0% | u
N#CCOC(=O)[C@H](Cc1ccccc1)N1C(=O)c2ccccc2C1=O | 21 | 2% | 3% | 2% | 3%
CN(c1ccccc1)S(=O)(=O)c1cc(C(=O)OCC(N)=O)ccc1Cl | 14 | -4% | 16% | 15% | u
CN(C(=O)COC(=O)c1ccc(Br)c([N+](=O)[O-])c1)c1c(N)n(Cc2ccccc2)c(=O)[nH]c1=O | -12 | -1% | -3% | 0% | -25%
c1ccc(NN=C(c2ccccc2)c2cccs2)cc1 | -14 | -7% | -1% | -20% | 21µM*
COC(=O)C[C@@H]1C=C[C@@H](NS(=O)(=O)c2ccc(OC)cc2)[C@@H](CO)O1 | 23 | 8% | 20% | 16% | 10%
COc1ccccc1C(=O)NC(=O)Nc1nc(-c2ccccc2)cc(C(F)(F)F)n1 | -24 | 15µM* | -2% | 1% | u
COc1ccc(/C=C/C(=O)O)cc1S(=O)(=O)N1CCC(C)CC1 | 27 | -1% | 0% | 8% | -2%
CCOc1ccc(S(=O)(=O)Nc2cccc(OC)c2)cc1 | 36 | u | u | 10µM* | u
O=[N+]([O-])c1ccc(S(=O)(=O)Nc2nc(-c3ccccc3)cs2)cc1 | 15 | u | -5% | -5% | u
CCOC(=O)C1CCN(C(=O)C2COc3ccccc3C2)CC1 (centres undefined) | x | 0% | x | x | -16%
CCCS(=O)(=O)NC(=O)C1(C)CCCN(C(=O)C2(c3ccc(Cl)cc3)CCCC2)C1 (centres undefined) | 32 | 1% | 3% | 12% | 0%
CC(=O)Nc1cc2c(cc1[N+](=O)[O-])-c1ccccc1C2O (centres undefined) | u | u | 1% | -6% | 12µM*
COc1ccc(CNC(=O)C2CCCN(S(=O)(=O)c3ccc4c(c3)CCCN4C(C)=O)C2)cc1 (centres undefined) | 4 | 15µM* | -8% | -2% | 10µM*
Cc1c(C(=O)N2CCOCC2)c(S(=O)(=O)Nc2ccc(C(C)C)cc2)c(C)n1C | 42 | 13µM* | 8% | 11% | u
COc1ccc2oc(-c3ccc(C)c(NC(=O)c4cccnc4)c3)nc2c1 | x | -14% | x | x | 1%
Cc1cc2oc(=O)sc2cc1NS(=O)(=O)c1cccc2cccnc12 | -69* | u | 0% | -1% | -27%
CNC(=O)/C=C1\NC(C)(C)Cc2c1ccc1ccccc21 | -67* | 21µM* | -17% | -13% | 21µM*
O=C(Nc1ccc(Cl)cc1)Nn1cnnc1 | u | -23% | 3% | 6% | -3%
Cc1c(/C=C/C(=O)c2ccc(C(C)C)cc2)cnn1C | -73* | u | -11% | -4% | u
COc1ccccc1C(=O)Nc1nnc(-c2ccc(F)cc2)o1 | 0 | 7% | -4% | 12% | -28%
CC(=O)Nc1ccc(CN(C)c2c(C)nc3ccc(C(=O)N(C)Cc4ccco4)cn23)cc1 | 10 | 16µM* | 4% | -1% | u
Cc1ccc(S(=O)(=O)N2CCCC2CNC(=O)c2ccc3c(c2)OCO3)cc1 (centres undefined) | -18 | u | -14% | -3% | 18µM*
O=C(OCc1cn(Cc2ccccc2)nn1)c1ccccc1 | 23 | -3% | 0% | -1% | -3%
CCc1nc2c(OCc3c(C)noc3C)cccn2c1N(C=O)Cc1ccccc1 | 0 | u | 23% | 8% | 21µM*
SMILES | IL1B secr inh | TDP1 cell CPT | HT1080NT lethal | HT1080 IDH1KD tx | TDP1 cell noCPT
CCN(CC)CCNc1ccnc2cc(Cl)ccc12 | -56* | -21% | u | u | -22%
COC(=O)[C@@H]1C[C@@H]2CC[C@@H](O)C[C@@H]2N1Cc1ccc(N2CCN(C)CC2)cc1 | 35 | -19% | 12% | 10% | 1%
COc1ccc(/C=N/NC(=O)c2nc(Cl)c(Cl)c(N)c2Cl)cc1COc1ccccc1F | 41 | 23µM* | -18% | -23% | u
O=C1c2ccccc2C(=O)C1c1nccc2ccccc12 | 22 | 10µM* | -4% | -6% | 12µM*
C=CCN=C1NN=C(c2cc(C)n(CCOC)c2C)CS1 | -13 | -7% | 9% | 8% | -2%
CC12CCC(=O)N1C(C(=O)N1CCN(c3ccc([N+](=O)[O-])cc3)CC1)CS2 (centres undefined) | 2 | u | 14% | u | 21µM*
CCc1nc2ccc(C(=O)N3CCN(c4ccccc4F)CC3)cc2nc1CC | -11 | 21µM* | 1% | 4% | 5.8µM*!
CC1=C(C(=O)Nc2ccc([N+](=O)[O-])cc2)C(c2cccc(C(F)(F)F)c2)NC(=S)N1c1ccccc1 (centres undefined) | u | 13µM* | u | u | 16µM*
CCCCN(CCC#N)c1ccc(/C=C/c2ccnc3ccccc23)cc1 | x | 10µM* | x | x | 10µM*
CCc1cccc2c(C(=O)C(NC(C)CC)c3ccccc3)c[nH]c12 (centres undefined) | -18 | u | 21µM* | u | 23µM*
COc1cccc(-c2nc(NCCN3CCOCC3)c3ccccc3n2)c1O | 0 | 15µM* | u | -27% | 18µM*
Cc1c(NC(=O)c2ccc(N(Cc3ccccc3)S(C)(=O)=O)cc2)c(=O)n(-c2ccccc2)n1C | 18 | 3% | 17% | 20% | -19%
O=C(NNc1ccccc1F)c1cccs1 | x | -20% | u | u | u
S=C1COC(c2ccccc2)N1c1ccccc1 (centres undefined) | 73 | -22% | 2% | 13% | 3%
CC(C)=CCN1CCNC(=O)C1CC(=O)NCc1nc(C)c(C)s1 (centres undefined) | -3 | 9% | 18% | 16% | -21%
N#C/C(=C\c1ccc(O)c(O)c1)C(=O)NCCCCc1ccccc1 | x | 6.7µM* | x | x | 8.4µM*
CCCCn1nnnc1C1(C)CCC(=O)N1CC(F)(F)F (centres undefined) | 21 | 7% | 21% | 10% | -11%
Cc1ccc(-c2cn3nc(-c4ccccc4)c(-c4ccccc4)nc3n2)cc1 | -74* | u | 6% | -2% | u
C=CC[C@H](CC(=O)NCCO)C(=O)N[C@H](COC(=O)[C@@H](CC=C)Cc1ccc(F)cc1)Cc1ccccc1 | -1 | u | -4% | -2% | u
COC(=O)C1=C(C)N(Cc2ccccc2)C(=NCCc2c[nH]c3ccccc23)N[C@H]1c1ccccc1 | u | u | -17% | -21% | 21µM*
